# Key:
# Assay in all cases: DAPPL (digital affinity profiling via proximity ligation, sequencing); 10 mM Tris-HCl pH 7.5, 50 mM NaCl, 1 mM DTT, 4% glycerol, room temperature, 30 min; GST-TFs on glutathione beads, 16-mer random dsDNA library, 0.1% formaldehyde crosslink after washing; high values mean tight binding
# [1] = biological target: T1, FLI1 (Homo sapiens, UniProt Q01543 1-452); settings: protein: recombinant; tags: N-terminal GST; dsDNA, one strand shown
# T1 sequence: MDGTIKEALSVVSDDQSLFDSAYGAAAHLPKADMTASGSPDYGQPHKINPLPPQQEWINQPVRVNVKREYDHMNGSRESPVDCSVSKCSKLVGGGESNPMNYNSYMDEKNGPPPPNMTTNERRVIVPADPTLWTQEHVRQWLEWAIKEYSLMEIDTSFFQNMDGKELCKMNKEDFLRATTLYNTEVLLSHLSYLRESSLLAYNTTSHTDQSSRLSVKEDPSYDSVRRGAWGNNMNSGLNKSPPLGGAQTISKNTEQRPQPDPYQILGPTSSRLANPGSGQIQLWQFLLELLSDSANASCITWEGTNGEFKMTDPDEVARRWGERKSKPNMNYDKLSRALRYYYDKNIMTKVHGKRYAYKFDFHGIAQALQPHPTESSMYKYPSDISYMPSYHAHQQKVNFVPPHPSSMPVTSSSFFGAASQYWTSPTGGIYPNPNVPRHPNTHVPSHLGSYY
# In short: (§1)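 Human transcription factors fused to GST were expressed in yeast, captured on glutathione beads, given DNA barcodes and pooled with a GST-only negative control. Pools were incubated with 200 nmole of a 16-mer random double-stranded DNA library in Tris/NaCl/DTT/glycerol buffer at room temperature for 30 min. They were then washed, crosslinked with 0.1% formaldehyde, proximity-ligated (BsaI/T4 ligase, 1 h, 37 °C), PCR-amplified and sequenced on an Illumina NextSeq500. Binding signal is each 6-mer's read frequency for a factor divided by its frequency for the GST control.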
# [2] = biological target: T2, ELK1 (Homo sapiens, UniProt P19419 1-428); settings: protein: recombinant; tags: N-terminal GST; dsDNA, one strand shown
# T2 sequence: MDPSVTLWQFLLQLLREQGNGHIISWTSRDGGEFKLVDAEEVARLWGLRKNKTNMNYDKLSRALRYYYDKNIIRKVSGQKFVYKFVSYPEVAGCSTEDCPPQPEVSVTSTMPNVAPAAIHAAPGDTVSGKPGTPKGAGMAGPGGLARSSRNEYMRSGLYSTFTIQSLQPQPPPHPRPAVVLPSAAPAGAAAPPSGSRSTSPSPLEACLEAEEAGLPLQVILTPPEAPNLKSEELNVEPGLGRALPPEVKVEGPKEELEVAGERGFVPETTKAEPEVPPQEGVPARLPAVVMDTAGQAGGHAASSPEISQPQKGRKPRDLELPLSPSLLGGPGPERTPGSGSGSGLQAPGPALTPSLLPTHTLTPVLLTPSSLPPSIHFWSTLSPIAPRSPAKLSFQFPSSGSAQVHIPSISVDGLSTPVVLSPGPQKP
# In short: as §1
# [3] = biological target: T3, GABPA (Homo sapiens, UniProt Q06546 1-454); settings: protein: recombinant; tags: N-terminal GST; dsDNA, one strand shown
# T3 sequence: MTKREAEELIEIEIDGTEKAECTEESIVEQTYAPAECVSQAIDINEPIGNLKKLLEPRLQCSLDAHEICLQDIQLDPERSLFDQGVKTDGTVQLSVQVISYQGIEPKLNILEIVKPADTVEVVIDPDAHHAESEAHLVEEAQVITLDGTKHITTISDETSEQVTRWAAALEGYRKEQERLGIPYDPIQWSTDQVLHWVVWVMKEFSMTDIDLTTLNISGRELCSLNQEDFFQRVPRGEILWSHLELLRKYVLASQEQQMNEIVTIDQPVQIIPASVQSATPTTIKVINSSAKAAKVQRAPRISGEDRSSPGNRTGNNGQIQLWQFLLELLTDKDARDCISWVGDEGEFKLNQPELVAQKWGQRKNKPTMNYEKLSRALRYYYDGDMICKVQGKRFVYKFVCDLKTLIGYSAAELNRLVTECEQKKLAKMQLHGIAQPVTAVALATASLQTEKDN
# In short: as §1
# [4] = biological target: T4, ERG (Homo sapiens, UniProt P11308 1-479); settings: protein: recombinant; tags: N-terminal GST; dsDNA, one strand shown
# T4 sequence: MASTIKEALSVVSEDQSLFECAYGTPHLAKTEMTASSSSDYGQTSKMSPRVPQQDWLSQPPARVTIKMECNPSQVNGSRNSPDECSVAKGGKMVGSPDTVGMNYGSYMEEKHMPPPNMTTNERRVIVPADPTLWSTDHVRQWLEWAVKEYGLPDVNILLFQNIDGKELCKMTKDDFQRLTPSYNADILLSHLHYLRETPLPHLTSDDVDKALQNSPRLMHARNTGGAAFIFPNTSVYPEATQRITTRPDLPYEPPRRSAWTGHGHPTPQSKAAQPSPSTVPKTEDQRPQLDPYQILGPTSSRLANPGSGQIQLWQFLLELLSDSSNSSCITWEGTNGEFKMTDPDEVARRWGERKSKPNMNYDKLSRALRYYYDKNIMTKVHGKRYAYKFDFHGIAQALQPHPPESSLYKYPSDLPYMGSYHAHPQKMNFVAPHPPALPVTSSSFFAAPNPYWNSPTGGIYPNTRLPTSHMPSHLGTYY
# In short: as §1
# [5] = biological target: ELF1 (Homo sapiens, UniProt P32519 1-619); settings: protein: recombinant; tags: N-terminal GST; dsDNA, one strand shown
# In short: as §1
# [6] = biological target: T5, EHF (Homo sapiens, UniProt Q9NZC4 1-300); settings: protein: recombinant; tags: N-terminal GST; dsDNA, one strand shown
# T5 sequence: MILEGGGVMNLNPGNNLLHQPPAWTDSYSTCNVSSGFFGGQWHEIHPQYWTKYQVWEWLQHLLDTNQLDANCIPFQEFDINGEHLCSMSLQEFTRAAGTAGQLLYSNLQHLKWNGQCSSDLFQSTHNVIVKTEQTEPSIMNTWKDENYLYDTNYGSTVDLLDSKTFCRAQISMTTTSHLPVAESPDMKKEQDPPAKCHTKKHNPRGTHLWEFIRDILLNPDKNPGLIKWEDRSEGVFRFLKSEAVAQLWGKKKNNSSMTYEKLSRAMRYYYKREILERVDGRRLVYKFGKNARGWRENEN
# In short: as §1
# [7] = biological target: SPI1 (Homo sapiens, UniProt P17947 1-270); settings: protein: recombinant; tags: N-terminal GST; dsDNA, one strand shown
# In short: as §1
# [8] = biological target: SPIB (Homo sapiens, UniProt Q01892 1-262); settings: protein: recombinant; tags: N-terminal GST; dsDNA, one strand shown
# In short: as §1
# [9] = biological target: T6, ELK3 (Homo sapiens, UniProt P41970 1-407); settings: protein: recombinant; tags: N-terminal GST; dsDNA, one strand shown
# T6 sequence: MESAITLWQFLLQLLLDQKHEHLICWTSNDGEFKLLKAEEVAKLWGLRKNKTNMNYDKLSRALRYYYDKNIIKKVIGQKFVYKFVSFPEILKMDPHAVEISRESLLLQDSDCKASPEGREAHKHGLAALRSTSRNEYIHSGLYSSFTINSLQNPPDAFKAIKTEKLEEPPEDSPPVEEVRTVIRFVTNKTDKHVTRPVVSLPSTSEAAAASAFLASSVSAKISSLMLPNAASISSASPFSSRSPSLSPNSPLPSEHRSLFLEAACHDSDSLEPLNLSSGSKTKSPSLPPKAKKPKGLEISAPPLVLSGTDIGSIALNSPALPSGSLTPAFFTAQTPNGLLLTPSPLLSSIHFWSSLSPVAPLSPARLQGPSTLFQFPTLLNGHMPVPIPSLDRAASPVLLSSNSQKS
# In short: as §1
# [10] = biological target: T7, FEV (Homo sapiens, UniProt Q99581 1-238); settings: protein: recombinant; tags: N-terminal GST; dsDNA, one strand shown
# T7 sequence: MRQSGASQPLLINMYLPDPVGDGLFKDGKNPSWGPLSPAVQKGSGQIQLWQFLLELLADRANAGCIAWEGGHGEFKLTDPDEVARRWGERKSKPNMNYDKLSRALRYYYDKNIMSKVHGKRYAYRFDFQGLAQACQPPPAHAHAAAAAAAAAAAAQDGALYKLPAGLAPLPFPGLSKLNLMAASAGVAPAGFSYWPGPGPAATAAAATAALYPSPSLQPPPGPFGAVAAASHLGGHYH
# In short: as §1
# [11] = biological target: ETV5 (Homo sapiens, UniProt P41161 1-510); settings: protein: recombinant; tags: N-terminal GST; dsDNA, one strand shown
# In short: as §1
# [12] = biological target: HSF1 (Homo sapiens, UniProt Q00613 1-529); settings: protein: recombinant; tags: N-terminal GST; chain copies: 3; dsDNA, one strand shown
# In short: as §1
# [13] = biological target: T8, SPIC (Homo sapiens, UniProt Q8N5J4 1-248); settings: protein: recombinant; tags: N-terminal GST; dsDNA, one strand shown
# T8 sequence: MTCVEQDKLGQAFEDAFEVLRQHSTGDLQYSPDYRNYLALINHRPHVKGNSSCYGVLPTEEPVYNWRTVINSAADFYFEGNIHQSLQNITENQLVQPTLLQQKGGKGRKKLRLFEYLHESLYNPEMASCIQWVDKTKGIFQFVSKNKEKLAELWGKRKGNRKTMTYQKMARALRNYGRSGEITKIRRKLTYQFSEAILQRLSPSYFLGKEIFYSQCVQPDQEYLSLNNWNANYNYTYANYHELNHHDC
# In short: as §1
# [14] = biological target: ELF4 (Homo sapiens, UniProt Q99607 1-663); settings: protein: recombinant; tags: N-terminal GST; dsDNA, one strand shown
# In short: as §1
# [15] = biological target: T9, ELK4 (Homo sapiens, UniProt P28324-2 1-405); settings: protein: recombinant; tags: N-terminal GST; dsDNA, one strand shown
# T9 sequence: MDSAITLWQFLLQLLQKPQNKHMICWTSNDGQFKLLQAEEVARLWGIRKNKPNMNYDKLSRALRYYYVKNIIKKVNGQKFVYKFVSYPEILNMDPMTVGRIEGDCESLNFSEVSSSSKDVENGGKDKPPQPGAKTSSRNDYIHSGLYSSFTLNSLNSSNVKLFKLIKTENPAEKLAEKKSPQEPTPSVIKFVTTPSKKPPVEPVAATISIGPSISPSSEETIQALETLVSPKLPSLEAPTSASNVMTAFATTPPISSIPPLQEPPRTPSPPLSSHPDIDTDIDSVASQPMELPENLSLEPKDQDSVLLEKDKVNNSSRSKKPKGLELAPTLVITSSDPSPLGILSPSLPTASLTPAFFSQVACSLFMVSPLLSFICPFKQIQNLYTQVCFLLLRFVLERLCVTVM
# In short: as §1
# [16] = biological target: T10, ETV2 (Homo sapiens, UniProt O00321 1-342); settings: protein: recombinant; tags: N-terminal GST; dsDNA, one strand shown
# T10 sequence: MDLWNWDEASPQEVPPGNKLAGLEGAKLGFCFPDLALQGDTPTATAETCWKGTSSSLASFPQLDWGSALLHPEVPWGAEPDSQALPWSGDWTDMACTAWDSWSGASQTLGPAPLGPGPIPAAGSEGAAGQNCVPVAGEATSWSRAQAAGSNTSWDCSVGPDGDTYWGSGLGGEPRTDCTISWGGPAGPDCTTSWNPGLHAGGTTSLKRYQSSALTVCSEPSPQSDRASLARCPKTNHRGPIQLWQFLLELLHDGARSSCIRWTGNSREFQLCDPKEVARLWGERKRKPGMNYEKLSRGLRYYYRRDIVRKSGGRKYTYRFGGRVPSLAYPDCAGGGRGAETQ
# In short: as §1
# [17] = biological target: T11, ELF3 (Homo sapiens, UniProt P78545 1-371); settings: protein: recombinant; tags: N-terminal GST; dsDNA, one strand shown
# T11 sequence: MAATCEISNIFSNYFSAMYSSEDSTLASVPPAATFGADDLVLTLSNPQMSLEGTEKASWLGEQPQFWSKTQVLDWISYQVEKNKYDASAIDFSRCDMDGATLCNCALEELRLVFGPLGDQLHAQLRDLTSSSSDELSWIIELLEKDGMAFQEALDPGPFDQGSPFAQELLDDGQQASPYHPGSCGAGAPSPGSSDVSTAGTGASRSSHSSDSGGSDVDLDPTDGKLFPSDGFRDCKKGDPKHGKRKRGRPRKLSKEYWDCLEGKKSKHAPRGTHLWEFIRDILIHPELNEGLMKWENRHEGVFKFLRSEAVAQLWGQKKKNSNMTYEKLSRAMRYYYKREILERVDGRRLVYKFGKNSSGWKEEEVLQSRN
# In short: as §1
# [18] = biological target: CRX (Homo sapiens, UniProt O43186 1-299); settings: protein: recombinant; tags: N-terminal GST; dsDNA, one strand shown
# In short: as §1
# [19] = biological target: ETV1 (Homo sapiens, UniProt P50549 1-477); settings: protein: recombinant; tags: N-terminal GST; dsDNA, one strand shown
# In short: as §1
# SPIB, sequence (Q01892 whole entry): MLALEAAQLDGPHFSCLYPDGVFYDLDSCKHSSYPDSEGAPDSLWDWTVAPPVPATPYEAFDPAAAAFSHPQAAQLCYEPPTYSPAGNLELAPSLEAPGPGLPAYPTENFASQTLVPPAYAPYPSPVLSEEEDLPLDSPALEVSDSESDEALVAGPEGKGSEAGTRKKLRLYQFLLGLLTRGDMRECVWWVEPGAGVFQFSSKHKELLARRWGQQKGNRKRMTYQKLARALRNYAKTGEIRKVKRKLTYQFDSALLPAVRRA
# ELF1, sequence (P32519 whole entry): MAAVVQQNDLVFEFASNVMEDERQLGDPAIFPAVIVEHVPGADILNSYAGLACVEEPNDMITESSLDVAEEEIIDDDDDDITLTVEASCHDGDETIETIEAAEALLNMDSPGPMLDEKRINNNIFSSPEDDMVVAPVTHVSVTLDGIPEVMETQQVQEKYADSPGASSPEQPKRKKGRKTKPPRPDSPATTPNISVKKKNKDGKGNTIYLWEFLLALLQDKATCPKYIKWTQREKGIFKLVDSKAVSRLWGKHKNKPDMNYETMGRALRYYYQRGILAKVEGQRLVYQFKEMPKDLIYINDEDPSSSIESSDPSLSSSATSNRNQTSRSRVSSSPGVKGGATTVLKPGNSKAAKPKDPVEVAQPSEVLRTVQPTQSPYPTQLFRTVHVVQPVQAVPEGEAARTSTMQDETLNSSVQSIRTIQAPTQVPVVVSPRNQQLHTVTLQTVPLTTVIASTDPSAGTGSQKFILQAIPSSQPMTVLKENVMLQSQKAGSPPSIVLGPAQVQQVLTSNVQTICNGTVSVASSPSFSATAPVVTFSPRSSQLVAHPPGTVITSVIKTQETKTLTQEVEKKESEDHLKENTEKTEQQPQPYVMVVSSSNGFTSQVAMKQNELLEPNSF
# ELF4, sequence (Q99607 whole entry): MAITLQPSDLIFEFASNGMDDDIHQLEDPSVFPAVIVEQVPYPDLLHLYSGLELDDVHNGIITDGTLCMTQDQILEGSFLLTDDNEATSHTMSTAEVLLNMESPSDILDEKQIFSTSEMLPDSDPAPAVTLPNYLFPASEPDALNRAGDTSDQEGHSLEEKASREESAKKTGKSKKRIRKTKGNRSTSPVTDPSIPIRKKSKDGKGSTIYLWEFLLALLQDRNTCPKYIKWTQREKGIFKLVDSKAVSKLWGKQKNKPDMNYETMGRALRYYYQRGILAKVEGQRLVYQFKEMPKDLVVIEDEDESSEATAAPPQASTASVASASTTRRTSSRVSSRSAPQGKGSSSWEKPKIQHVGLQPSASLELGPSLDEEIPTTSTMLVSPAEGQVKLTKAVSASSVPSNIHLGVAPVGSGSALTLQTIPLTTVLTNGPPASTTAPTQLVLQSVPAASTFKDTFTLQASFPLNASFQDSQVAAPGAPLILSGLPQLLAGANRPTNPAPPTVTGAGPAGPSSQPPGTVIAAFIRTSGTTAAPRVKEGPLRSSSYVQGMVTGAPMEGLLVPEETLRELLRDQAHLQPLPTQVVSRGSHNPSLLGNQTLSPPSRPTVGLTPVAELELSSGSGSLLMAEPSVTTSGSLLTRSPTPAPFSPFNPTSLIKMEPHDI
# ETV1, sequence (P50549 whole entry): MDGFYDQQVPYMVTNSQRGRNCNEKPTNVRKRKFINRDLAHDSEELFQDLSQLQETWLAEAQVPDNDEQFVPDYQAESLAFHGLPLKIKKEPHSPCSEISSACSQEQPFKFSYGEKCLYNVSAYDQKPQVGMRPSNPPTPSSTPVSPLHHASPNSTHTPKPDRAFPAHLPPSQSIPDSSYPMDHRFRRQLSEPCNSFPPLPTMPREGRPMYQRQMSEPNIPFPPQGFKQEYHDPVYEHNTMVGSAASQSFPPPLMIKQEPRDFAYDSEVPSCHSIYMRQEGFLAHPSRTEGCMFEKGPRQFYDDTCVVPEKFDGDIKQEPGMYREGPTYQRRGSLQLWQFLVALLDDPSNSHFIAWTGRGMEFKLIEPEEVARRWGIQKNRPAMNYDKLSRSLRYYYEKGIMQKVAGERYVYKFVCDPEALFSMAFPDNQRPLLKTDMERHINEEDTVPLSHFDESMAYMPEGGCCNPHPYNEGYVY
# ETV5, sequence (P41161 whole entry): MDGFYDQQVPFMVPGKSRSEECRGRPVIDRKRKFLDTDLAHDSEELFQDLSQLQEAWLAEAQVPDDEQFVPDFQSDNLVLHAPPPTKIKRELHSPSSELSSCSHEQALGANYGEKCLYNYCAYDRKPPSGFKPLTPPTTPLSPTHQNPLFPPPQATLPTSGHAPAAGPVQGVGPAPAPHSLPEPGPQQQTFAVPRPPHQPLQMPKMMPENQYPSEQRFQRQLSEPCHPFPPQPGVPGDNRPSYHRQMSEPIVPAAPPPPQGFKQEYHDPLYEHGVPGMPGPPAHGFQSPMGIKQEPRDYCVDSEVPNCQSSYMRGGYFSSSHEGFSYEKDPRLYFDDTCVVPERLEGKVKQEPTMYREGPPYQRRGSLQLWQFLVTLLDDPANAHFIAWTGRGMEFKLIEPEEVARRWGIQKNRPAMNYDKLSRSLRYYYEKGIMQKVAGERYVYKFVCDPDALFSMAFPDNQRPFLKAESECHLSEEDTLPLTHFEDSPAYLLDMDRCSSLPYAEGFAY
# HSF1, sequence (Q00613 whole entry): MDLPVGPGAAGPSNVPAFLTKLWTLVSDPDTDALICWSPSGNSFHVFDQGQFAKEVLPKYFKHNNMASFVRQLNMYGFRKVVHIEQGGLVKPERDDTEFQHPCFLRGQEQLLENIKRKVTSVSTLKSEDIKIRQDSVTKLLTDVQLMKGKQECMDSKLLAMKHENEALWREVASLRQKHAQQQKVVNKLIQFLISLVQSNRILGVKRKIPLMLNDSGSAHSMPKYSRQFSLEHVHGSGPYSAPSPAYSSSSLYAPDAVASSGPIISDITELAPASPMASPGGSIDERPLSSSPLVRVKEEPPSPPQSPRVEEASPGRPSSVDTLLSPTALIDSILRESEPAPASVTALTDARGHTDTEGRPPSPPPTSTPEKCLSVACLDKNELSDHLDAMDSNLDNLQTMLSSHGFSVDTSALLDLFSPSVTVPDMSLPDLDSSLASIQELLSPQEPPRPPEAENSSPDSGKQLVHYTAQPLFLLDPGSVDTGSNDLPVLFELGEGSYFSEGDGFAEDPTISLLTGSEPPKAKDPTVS
# CRX, sequence (O43186 whole entry): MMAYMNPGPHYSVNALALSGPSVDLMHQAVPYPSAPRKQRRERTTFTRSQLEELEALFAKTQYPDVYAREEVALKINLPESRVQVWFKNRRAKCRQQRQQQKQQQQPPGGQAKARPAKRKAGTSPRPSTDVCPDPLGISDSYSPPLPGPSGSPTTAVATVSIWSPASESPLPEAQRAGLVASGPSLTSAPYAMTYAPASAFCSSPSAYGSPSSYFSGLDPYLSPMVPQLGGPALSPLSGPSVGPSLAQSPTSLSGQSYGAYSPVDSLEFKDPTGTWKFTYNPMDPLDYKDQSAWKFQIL
sequence,measurement,setting,value
GAACTA,binding signal,[1],"1.39 fold enrichment (6-mer frequency, TF over GST control)"
same,binding signal,[2],"1.39 fold enrichment (6-mer frequency, TF over GST control)"
same,binding signal,[3],"1.34 fold enrichment (6-mer frequency, TF over GST control)"
same,binding signal,[4],"1.32 fold enrichment (6-mer frequency, TF over GST control)"
same,binding signal,[5],"1.3 fold enrichment (6-mer frequency, TF over GST control)"
same,binding signal,[6],"1.37 fold enrichment (6-mer frequency, TF over GST control)"
same,binding signal,[7],"1.41 fold enrichment (6-mer frequency, TF over GST control)"
same,binding signal,[8],"1.32 fold enrichment (6-mer frequency, TF over GST control)"
same,binding signal,[9],"1.37 fold enrichment (6-mer frequency, TF over GST control)"
same,binding signal,[10],"1.25 fold enrichment (6-mer frequency, TF over GST control)"
same,binding signal,[11],"1.33 fold enrichment (6-mer frequency, TF over GST control)"
same,binding signal,[12],"1.32 fold enrichment (6-mer frequency, TF over GST control)"
same,binding signal,[13],"1.48 fold enrichment (6-mer frequency, TF over GST control)"
same,binding signal,[14],"1.21 fold enrichment (6-mer frequency, TF over GST control)"
same,binding signal,[15],"1.25 fold enrichment (6-mer frequency, TF over GST control)"
same,binding signal,[16],"1.31 fold enrichment (6-mer frequency, TF over GST control)"
same,binding signal,[17],"1.23 fold enrichment (6-mer frequency, TF over GST control)"
same,binding signal,[18],"1.13 fold enrichment (6-mer frequency, TF over GST control)"
same,binding signal,[19],"1.37 fold enrichment (6-mer frequency, TF over GST control)"
